# Reference: PubChem BioAssay (NCI)
# This is part of a sample that, as a whole, favours compounds with a hit. Of some 83,000 tested, about 20% had one in any assay.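 How to read the values: 0–100, growth inhibition (40 = 60% inhibited); 0, no net growth; -100 to 0, cell death (-40 = 40% of starting cells died; -100 = all dead).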 Values without a mark were called inactive. Activity calls are given as the source filed them. The calls were made as follows: active = growth percent below 10; inactive = the rest.
# Columns and labels:
# Test in all cases: NCI-60 one-dose screen, 48 h (100 = growth as untreated, 0 = no growth, -100 = all killed)
# Conditions in all cases: 10 µM unless noted
# NCI-H23 lung = test system: NCI-H23 lung
# NCI-H226 lung = test system: NCI-H226 lung
# NCI-H322M lung = test system: NCI-H322M lung
# HOP-62 NSCLC = test system: HOP-62 NSCLC
# NCI-H460 lung = test system: NCI-H460 lung
# HOP-92 NSCLC = test system: HOP-92 NSCLC
# NCI-H522 lung = test system: NCI-H522 lung
# A549/ATCC NSCLC = test system: A549/ATCC NSCLC
# 786-0 renal = test system: 786-0 renal
# COLO 205 colon = test system: COLO 205 colon
Compound,growth (NCI-H23 lung),growth (NCI-H226 lung),growth (NCI-H322M lung),growth (HOP-62 NSCLC),growth (NCI-H460 lung),growth (HOP-92 NSCLC),growth (NCI-H522 lung),growth (A549/ATCC NSCLC),growth (786-0 renal),growth (COLO 205 colon)
COc1ccc(Cn2cc(C(=O)N=Nc3c(O)[nH]c4c(C)cccc34)nn2)cc1,89.1%,75.1%,89.6%,106%,73.1%,51.3%,77.5%,85.3%,43.5%,108%
CN1CCN(C(=O)[C@@]2(C)CC[C@]3(C)CC[C@]4(C)C(=CC[C@@H]5[C@@]6(C)CCC(=O)NC(C)(C)[C@@H]6CC[C@]54C)[C@@H]3C2)CC1,61.8%,68.3%,70.7%,62.8%,31.8%,15.9%,74.8%,51.9%,47.9%,7.65% (active)
c1ccc2c(c1)CCCc1nnc3nc4ccccc4n3c1-2,46.7%,51.2%,48.2%,34.8%,25.8%,-2.09% (active),55.6%,29.9%,34.2%,12%
CCOC(=O)c1c(C)c2c(n1Cc1ccccc1)CSCC2=O,4.82% [100 µM] (active),-5.37% [100 µM] (active),36.4% [100 µM],-25.9% [100 µM] (active),-21.1% [100 µM] (active),-19.4% [100 µM] (active),16.5% [100 µM],20.2% [100 µM],-11.2% [100 µM] (active),-53.3% [100 µM] (active)
COc1ccccc1C(=O)Nc1cccc(NC(=O)c2ccoc2C)c1,47.5%,70.7%,59.5%,49.5%,13.9%,47.2%,13.9%,28.2%,32.9%,39.2%
O=C(Nc1cnc(Nc2ccc(N3CCOCC3)nc2)nc1Oc1ccc(C(F)(F)F)cc1)c1ccncc1,70%,92.8%,87.3%,93.1%,74.3%,94.1%,82.8%,80.5%,96.8%,99.8%
O=C(C1=Cc2cc3ccccc3n2Cc2cnnn21)c1ccc(O)cc1,75.6%,85.1%,89.4%,55.7%,27.8%,84.4%,36.7%,50.7%,81.8%,75.5%
Cc1n[nH]c2ccc(Br)cc2c1=O,98.3%,96.5%,98.7%,93.9%,110%,103%,83.6%,99%,102%,106%
Cc1nc2c(c(=O)[nH]1)C(c1ccccc1)c1ccc3ccccc3c1O2 (stereo not given),50.4%,62.5%,59.1%,20.2%,20.5%,24.7%,-31.4% (active),40.2%,25%,72.9%
CCOC(=O)C1=C(C)/C(=C\c2[nH]c(C)c(C(=O)OCC)c2C)N=C1C,80.2%,94.3%,93.5%,83.2%,102%,103%,75.4%,86.7%,98.9%,85.2%
CN(CCCNC(=O)Cc1ccc2ccc3cccc4ccc1c2c34)CCCNc1cc(-c2ccc3ccccc3c2)nc2ccccc12,-82.1% (active),-39.5% (active),-83.2% (active),-85.9% (active),-73.9% (active),-88.8% (active),-42.9% (active),1.17% (active),-80.2% (active),-77.3% (active)
COc1ccc(CCN2C(=O)/C(=C/c3ccc(C4Oc5ccccc5C5CC(c6ccccc6)=NN54)cc3)SC2=S)cc1 (stereo not given),100%,105%,108%,98.1%,110%,111%,96%,108%,106%,107%
O=C(CCCCCNC(=O)c1cc(=O)c(O)co1)Nc1ccccc1,99.1%,105%,97.2%,115%,111%,99.8%,90.9%,97.6%,97.5%,120%
CNCc1cccc2c1OCCOCCOCCNS(=O)(=O)c1ccc(cc1)-c1cnc(N)c(n1)C(=O)N2,36.7%,24.5%,46.2%,26.4%,9.41% (active),61.7%,9.67% (active),46.3%,30.8%,-18.7% (active)
CC(=O)c1sc2sc(C(C)=O)c(C)c2c1C,101%,42.5%,99%,80.3%,97.9%,91.1%,76.6%,74.8%,89.2%,114%
COc1ccc(/C(C)=C(\c2ccc(Cl)cc2)c2ccc(OCCN3CCCCC3)cc2)cc1,57.9%,89.4%,68.8%,68.6%,24.6%,70.3%,78.3%,38.5%,-5.84% (active),-4.92% (active)
COc1cc2c(cc1OCCCCN1CCN(C(=S)SCCC(C#N)(c3ccccc3)c3ccccc3)CC1)N=C[C@@H]1CCCN1C2=O,-33.8% (active),-44.2% (active),-81.1% (active),7.67% (active),-73.9% (active),-72.4% (active),-54.1% (active),-32.1% (active),-85.2% (active),-7.95% (active)
CC1(C)CC(=O)c2c(nn(-c3ccc(Br)cc3)c2-c2cn(-c3ccccc3)nc2-c2cccnc2)C1,90.4%,98.4%,93%,81.3%,97.5%,87.2%,85.6%,92.5%,100%,105%
C#CCn1cnc2cnc(Nc3cccc(NC(=O)C=C)c3)nc21,95.6% [6.25 µM],78.8% [6.25 µM],96.1% [6.25 µM],78.6% [6.25 µM],90.6% [6.25 µM],32.6% [6.25 µM],71.4% [6.25 µM],85.3% [6.25 µM],56.8% [6.25 µM],82.2% [6.25 µM]
CCN1C(=O)N(CC)C2C1NN=c1s/c(=C3\C(=O)N(CC(C)C)c4ccccc43)c(=O)n12 (stereo not given),31.1%,61.5%,58.1%,45.6%,5.36% (active),66.3%,-2.72% (active),21.6%,37.2%,17.6%
Cc1ccc(/C=C/C(=O)c2cccc(OCCCOc3cccc(C(=O)/C=C/c4ccc(C)cc4)c3)c2)cc1,69.5%,77.5%,85.1%,102%,75.9%,92.5%,76.2%,81.2%,57.9%,90.9%
CN1CCN(Cc2ccc(NC(=O)c3cncc(C#Cc4cnc(N)c5ncccc45)c3)cc2C(F)(F)F)CC1,22.2%,7.14% (active),25.1%,-5.02% (active),-35.5% (active),7.16% (active),9.75% (active),10.6%,-82.3% (active),-55.2% (active)
C=C1C(=O)O[C@H]2[C@H]1CC/C(COC(=O)/C=C\C(=O)NCc1ccc(Cn3c(=O)sn(CCCCC)c3=O)cc1)=C\CC[C@@]1(C)O[C@@H]21,87.4%,104%,101%,104%,97.8%,89.7%,-7.84% (active),97.5%,62.8%,19.3%
CCN(CC)CCCN1C(=O)c2c(c(C)c3c(oc4ccc(O)cc43)c2C)C1=O,92.7%,-44.7% (active),81.3%,89.9%,-25.9% (active),69.3%,80%,-76.8% (active),-72.6% (active),64%
O=C1Nc2ccccc2C1(c1c[nH]c2ccccc12)c1c[nH]c2ccccc12,-13.5% (active),8.63% (active),-15.6% (active),49.3%,70.6%,-6.64% (active),21.6%,58.7%,83.7%,-27.7% (active)
O=C1/C=C/[C@@H](O)[C@@H]2C[C@@H](O)C[C@H]2/C=C/CCC[C@H](CCO)O1,10.2%,-38.9% (active),29.3%,31%,15.9%,-7.37% (active),-12.4% (active),17.7%,-51.7% (active),-66.9% (active)
